Test results: PubChem BioAssay (Tox21)
Inconclusive results are not listed. Entries that show only a call come without a potency. Some structures have more than one record in an assay (separate samples or runs), and their calls can disagree. Calls of active or inactive are those of the source. Unless noted, calls follow the shape of the full dose curve.

Legend:
[1] = Nuclear factor erythroid 2-related factor 2/antioxidant responsive element (Nrf2/ARE) small molecule agonists: luciferase reporter gene qHTS assay in human keratinocytes (AID 1919969); also: nearly all actives have a fitted effect of over 35% in size
[2] = target: Gonadotropin-releasing hormone receptor (Homo sapiens) (UniProt P30968); assay: Human gonadotropin-releasing hormone receptor (GnRHR) small molecule agonists, calcium flux assay in GnRHR-HEK293 cells (AID 1920063); also: nearly all actives have a fitted effect of over 35% in size
In short: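 Stable human GnRHR HEK293 line. 18 h plating, then calcium dye for 1 h at 37 C. Agonist-mode compound addition from DMSO stocks; fluorescence monitored 3 min.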

[3] = target: KiSS-1 receptor (Homo sapiens) (UniProt Q969F8); assay: Human kisspeptin (KISS1R) small molecule agonists, calcium flux assay in KISS1R-HEK293 cells (AID 1920064; active = well fitted activation curve with a large enough effect in the repeat runs)
In short: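 After overnight (18 h) culture at 37 C/5% CO2, human KISS1R-HEK293 cells received calcium dye for 1 h, then test compound; emission at 540 nm (excitation 480 nm) was tracked for 3 min.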

[4] = G protein-coupled receptor (GPCR) small molecule agonists, calcium flux assay: HEK293 wild type cell line counter screen (AID 1920065)
In short: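 Following 18 h incubation at 37 C/5% CO2, plates got calcium dye for 1 h; compounds, ATP or DMSO were then pinned in and fluorescence followed kinetically (480/540 nm).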

[5] = p53 small molecule agonists, cell-based qHTS assay with human liver microsomes (AID 1963577)
In short: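 Compounds act here after metabolic activation: human liver microsomes and NADPH, both at 0.5 mg/mL final, were co-added to p53RE-bla cells. Incubation ran 16 h at 37 C, followed by LiveBLAzer detection.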

[6] = p53 small molecule agonists, cell-based qHTS assay with rat liver microsomes (AID 1963578)
In short: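 Read-out is beta-lactamase reporter fluorescence (LiveBLAzer, 2 h, room temperature, dark) in p53RE-bla cells treated 16 h at 37 C with compound, rat liver microsomes and NADPH, both 0.5 mg/mL final.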

[7] = p53 small molecule agonists, cell-based qHTS assay with human liver microsomes: qHTS cell viability counter screen (AID 1963579); also: nearly all actives have a fitted effect of over 45% in size; also: potency is read from the fitted curve at half-maximal effect
In short: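 Cells carrying the p53 response-element beta-lactamase reporter are treated for 16 h at 37 C with test compounds in the presence of human liver microsomes and NADPH (both 0.5 mg/mL final); ATP-based CellTiter-Glo luminescence then reports viability.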

[8] = p53 small molecule agonists, cell-based qHTS assay with rat liver microsomes: qHTS cell viability counter screen (AID 1963580); also: nearly all actives have a fitted effect of over 45% in size; also: potency is read from the fitted curve at half-maximal effect
In short: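 Rat liver microsome (0.5 mg/mL final) and NADPH (0.5 mg/mL final) co-incubation with compounds for 16 h at 37 C on HCT-116 p53RE-bla cells; cytotoxicity taken from intracellular ATP luminescence.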

[9] = p53 small molecule agonists, cell-based qHTS assay: qHTS cell viability counter screen (AID 1963581); also: nearly all actives have a fitted effect of over 45% in size
In short: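 qHTS counter screen: 16 h compound exposure at 37 C of p53RE-bla HCT-116 cells (4,000 per well, seeded 5 h prior), cell viability by ATP luminescence.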

[10] = p53 small molecule agonists, cell-based qHTS assay (AID 1963582; active = well fitted activation curve with a large enough effect in the signal ratio in the repeat runs, not every such curve was filed as active; the % refers to the signal ratio)
In short: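 Measured: fluorescence from cleaved LiveBLAzer substrate. System: p53RE-bla cells, 16 h compound treatment at 37 C, 2 h substrate step at room temperature.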

[11] = target: 5-hydroxytryptamine receptor 2A (Homo sapiens) (UniProt P28223); assay: 5-hydroxytryptamine receptor 2A (HTR2A) small molecule antagonists, cell-based qHTS assay (AID 1963586); also: nearly all actives have a fitted effect of over 45% in size
In short: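 CHO cells stably expressing human HTR2A were plated for 18 h at 37 C, then loaded with calcium dye for 1 h. Compounds were preincubated 5 min at room temperature before DOI (4 nM solution) was added. Kinetic fluorescence was read for 3 min.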

[12] = target: 5-hydroxytryptamine receptor 2A (Homo sapiens) (UniProt P28223); assay: 5-hydroxytryptamine receptor 2A (HTR2A) small molecule agonists, cell-based qHTS assay (AID 1963587); also: nearly all actives have a fitted effect of over 30% in size
In short: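 Kinetic calcium-flux fluorescence (2 min, 1 sec intervals) after compound addition in agonist mode. HTR2A-CHO cells were cultured 18 h, then dye-loaded 1 h at 37 C.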

[13] = target: Muscarinic acetylcholine receptor M1 (Homo sapiens) (UniProt P11229); assay: Cholinergic receptor muscarinic 1 (CHRM1) small molecule antagonists, cell-based qHTS assay (AID 1963588); also: nearly all actives have a fitted effect of over 40% in size
In short: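 Compounds were tested at 15 concentrations in three independent runs. Dye-loaded CHRM1-CHO cells were exposed 5 min at room temperature before stimulation by acetylcholine added at 50nM. Intracellular calcium was read kinetically on FDSS for 3 min.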

[14] = target: Muscarinic acetylcholine receptor M1 (Homo sapiens) (UniProt P11229); assay: Cholinergic receptor muscarinic 1 (CHRM1) small molecule agonists, cell-based qHTS assay (AID 1963589); also: nearly all actives have a fitted effect of over 35% in size
In short: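 Kinetic fluorescence (1 s intervals) of calcium-sensitive dye in human M1 CHO cells after compound addition; cells pre-incubated 18 h at 37 C/5% CO2 and dye-loaded 1 h.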

[15] = cAMP Responsive Elements (CRE) small molecule agonists, cell-based qHTS assay (AID 1963590)
In short: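 Test agents in DMSO were incubated 3 h at 37 C/5% CO2 with CRE-bla HEK 293T cells seeded 18 h earlier; LiveBLAzer B/G FRET substrate was added and read after 2 h at room temperature.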

[16] = cAMP Responsive Elements (CRE) small molecule antagonists, cell-based qHTS assay (AID 1963591; active = well fitted inhibition curve with a large enough effect in the signal ratio in the repeat runs, not every such curve was filed as active; the % refers to the signal ratio)
In short: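 Reporter line CRE-bla HEK 293T in dialyzed-FBS DMEM; cells preincubated 18 h, treated 3 h with compound plus NKH477 (0.25 uM final); LiveBLAzer FRET, 2 h RT.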

[17] = target: Beta-2 adrenergic receptor (Homo sapiens) (UniProt P07550); assay: Adrenergic beta2 receptor (ADRB2) small molecule antagonists, cell-based qHTS assay (AID 1963592); also: series mostly up to about 92 µM; nearly all actives have a fitted effect of over 50% in size
In short: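 Assay format: CHO-ADRB2 cells, 18-20hr seeding at 37C/5% CO2, then compound plus 1nM isoproterenol agonist mix for 0.5hr RT. Homogeneous time-resolved fluorescence cAMP detection after 1hr, expressed as 665/615 nm ratio.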

[18] = target: Beta-2 adrenergic receptor (Homo sapiens) (UniProt P07550); assay: Adrenergic beta2 receptor (ADRB2) small molecule agonists, cell-based qHTS assay (AID 1963593);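 also: CHO cells stably overexpressing human ADRB2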
In short: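 CHO cells stably over-expressing ADRB2 were plated overnight at 37C, then dosed with compounds plus a stimulation mix containing 100uM IBMX and 25uM Ro-20-1724 for 0.5hr at room temperature. cAMP was measured by HTRF competition, 1hr.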

[19] = target: D(2) dopamine receptor (Homo sapiens) (UniProt P14416); assay: Dopamine D2 receptor (DRD2) small molecule agonists, cell-based qHTS assay (AID 1963594); also: nearly all actives have a fitted effect of over 35% in size
In short: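 cAMP accumulation in DRD2-HEK293 cells measured by HTRF after 1 h detection; compounds added 10 min before NKH477 (200nM […]) forskolin-analogue stimulation, 30 min at room temperature, with Ro20-1724 present at 0.1 mM final.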

[20] = target: D(2) dopamine receptor (Homo sapiens) (UniProt P14416); assay: Dopamine D2 receptor (DRD2) small molecule antagonists, cell-based qHTS assay (AID 1963595; active = well fitted inhibition curve with a large enough effect in the signal ratio in the repeat runs, with a control signal flat; the % refers to the signal ratio)
In short: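 DRD2-HEK293; 0.1 mM Ro20-1724; cpd 10 min RT; NKH477 200 nM + quinpirole 12 nM, 30 min RT; HTRF cAMP (cAMP-d2/anti-cAMP cryptate), 665/620 nm ratio after 1 h.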

Beta-2 adrenergic receptor (Homo sapiens), sequence (P07550 whole entry, looked up): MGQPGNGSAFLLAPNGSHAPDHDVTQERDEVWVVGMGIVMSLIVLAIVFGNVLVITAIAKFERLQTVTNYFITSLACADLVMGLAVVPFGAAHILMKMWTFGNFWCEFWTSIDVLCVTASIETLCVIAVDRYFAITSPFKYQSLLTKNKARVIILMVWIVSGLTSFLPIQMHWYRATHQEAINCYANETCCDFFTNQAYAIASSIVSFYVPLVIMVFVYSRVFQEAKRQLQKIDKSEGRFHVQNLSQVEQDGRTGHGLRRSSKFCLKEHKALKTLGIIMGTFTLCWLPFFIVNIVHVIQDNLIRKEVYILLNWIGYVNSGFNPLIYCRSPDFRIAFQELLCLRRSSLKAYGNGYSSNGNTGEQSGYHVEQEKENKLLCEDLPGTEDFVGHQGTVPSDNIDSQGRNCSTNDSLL
KiSS-1 receptor (Homo sapiens), sequence (Q969F8 whole entry, looked up): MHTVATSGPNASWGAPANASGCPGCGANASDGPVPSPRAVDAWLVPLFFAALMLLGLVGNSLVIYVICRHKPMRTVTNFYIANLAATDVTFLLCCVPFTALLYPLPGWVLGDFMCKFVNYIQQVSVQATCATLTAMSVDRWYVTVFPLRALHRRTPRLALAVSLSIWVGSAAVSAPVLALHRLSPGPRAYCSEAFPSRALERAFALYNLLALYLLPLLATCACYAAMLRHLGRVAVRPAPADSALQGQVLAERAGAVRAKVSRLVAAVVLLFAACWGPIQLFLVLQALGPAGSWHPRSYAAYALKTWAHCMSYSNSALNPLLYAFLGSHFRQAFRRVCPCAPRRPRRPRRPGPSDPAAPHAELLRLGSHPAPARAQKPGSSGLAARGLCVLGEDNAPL
Muscarinic acetylcholine receptor M1 (Homo sapiens), sequence (P11229 whole entry, looked up): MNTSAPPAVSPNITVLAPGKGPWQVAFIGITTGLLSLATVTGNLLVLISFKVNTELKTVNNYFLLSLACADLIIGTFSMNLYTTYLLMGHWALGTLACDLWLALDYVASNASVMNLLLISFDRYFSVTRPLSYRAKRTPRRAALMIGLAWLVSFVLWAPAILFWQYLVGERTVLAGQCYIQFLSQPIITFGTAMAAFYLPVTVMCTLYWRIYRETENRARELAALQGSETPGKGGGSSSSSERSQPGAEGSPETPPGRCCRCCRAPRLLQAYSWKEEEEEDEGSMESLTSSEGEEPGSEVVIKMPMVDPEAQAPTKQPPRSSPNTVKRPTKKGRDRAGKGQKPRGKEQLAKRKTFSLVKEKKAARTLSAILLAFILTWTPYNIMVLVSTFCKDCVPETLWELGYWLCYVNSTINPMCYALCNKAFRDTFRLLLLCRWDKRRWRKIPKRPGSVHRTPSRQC
Gonadotropin-releasing hormone receptor (Homo sapiens), sequence (P30968 whole entry, looked up): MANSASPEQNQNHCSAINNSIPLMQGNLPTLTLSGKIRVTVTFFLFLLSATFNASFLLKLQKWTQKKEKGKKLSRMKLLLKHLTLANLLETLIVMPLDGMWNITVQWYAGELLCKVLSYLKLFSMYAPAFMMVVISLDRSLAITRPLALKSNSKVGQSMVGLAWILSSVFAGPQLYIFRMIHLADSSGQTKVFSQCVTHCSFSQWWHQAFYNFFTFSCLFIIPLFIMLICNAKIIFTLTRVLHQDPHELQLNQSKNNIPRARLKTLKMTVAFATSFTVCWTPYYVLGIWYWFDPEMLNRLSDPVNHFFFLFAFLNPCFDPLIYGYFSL
5-hydroxytryptamine receptor 2A (Homo sapiens), sequence (P28223 whole entry, looked up): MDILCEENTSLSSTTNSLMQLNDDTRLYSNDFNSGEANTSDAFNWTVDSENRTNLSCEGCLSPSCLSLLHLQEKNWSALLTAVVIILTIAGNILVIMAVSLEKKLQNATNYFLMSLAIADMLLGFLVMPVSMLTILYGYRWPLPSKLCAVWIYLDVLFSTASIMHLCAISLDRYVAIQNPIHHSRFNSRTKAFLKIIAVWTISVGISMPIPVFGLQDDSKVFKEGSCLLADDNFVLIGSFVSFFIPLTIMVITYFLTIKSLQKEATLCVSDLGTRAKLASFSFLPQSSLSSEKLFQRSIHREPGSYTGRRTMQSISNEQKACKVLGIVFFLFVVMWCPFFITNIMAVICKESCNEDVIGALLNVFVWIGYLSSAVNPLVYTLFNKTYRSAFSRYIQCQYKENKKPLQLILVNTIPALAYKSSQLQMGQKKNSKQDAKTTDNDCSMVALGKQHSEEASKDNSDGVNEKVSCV
D(2) dopamine receptor (Homo sapiens), sequence (P14416 whole entry, looked up): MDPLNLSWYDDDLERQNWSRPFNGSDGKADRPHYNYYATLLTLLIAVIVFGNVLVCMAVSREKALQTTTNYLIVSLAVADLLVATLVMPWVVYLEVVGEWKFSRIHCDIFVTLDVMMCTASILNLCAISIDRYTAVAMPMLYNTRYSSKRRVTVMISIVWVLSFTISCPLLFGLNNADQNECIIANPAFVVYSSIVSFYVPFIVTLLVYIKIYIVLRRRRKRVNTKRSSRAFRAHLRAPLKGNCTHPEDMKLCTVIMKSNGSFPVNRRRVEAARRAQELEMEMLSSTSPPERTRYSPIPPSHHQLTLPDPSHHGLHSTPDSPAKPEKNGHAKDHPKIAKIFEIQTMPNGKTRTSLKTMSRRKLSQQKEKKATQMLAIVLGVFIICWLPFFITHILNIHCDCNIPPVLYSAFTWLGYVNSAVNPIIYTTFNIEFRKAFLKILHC

Row | Compound | Potency [1] | Potency [2] | Potency [3] | Potency [4] | Potency [5] | Potency [6] | Potency [7] | Potency [8] | Potency [9] | Potency [10] | Potency [11] | Potency [12] | Potency [13] | Potency [14] | Potency [15] | Potency [16] | Potency [17] | Potency [18] | Potency [19] | Potency [20]
1 | CC/C=C\C#N | inactive | inactive | inactive | inactive | inactive | inactive | inactive | inactive | inactive | inactive | inactive | inactive | inactive | inactive | inactive | inactive | inactive | inactive | inactive | inactive
2 | COc1ccc2cccc(CCNC(C)=O)c2c1 | inactive | inactive | inactive | inactive | inactive | inactive | inactive | inactive | inactive | inactive | inactive | inactive | inactive | inactive | inactive | inactive | – | inactive | inactive | inactive
3 | O=C(/C=C/c1ccccc1)OCc1ccccc1 | inactive | inactive | inactive | inactive | inactive | inactive | inactive | inactive | – | inactive | inactive | inactive | – | inactive | – | inactive | inactive | – | inactive | –
4 | ON(Cc1ccccc1)Cc1ccccc1 | inactive | inactive | inactive | inactive | inactive | inactive | inactive | inactive | inactive | – | inactive | inactive | – | inactive | inactive | inactive | inactive | inactive | inactive | –
5 | O=C1CCCc2ccccc21 | inactive | inactive | inactive | inactive | inactive | inactive | inactive | inactive | inactive | inactive | inactive | inactive | inactive | inactive | inactive | inactive | inactive | – | inactive | inactive
6 | CC1(C)[C@H]2CC[C@]1(C)[C@H](O)C2 | inactive | inactive | inactive | inactive | inactive | inactive | inactive | inactive | inactive | inactive | inactive | inactive | inactive | inactive | inactive | inactive | inactive | inactive | inactive | inactive
7 | NS(=O)(=O)c1cc2c(cc1Cl)NC(C1CC3C=CC1C3)NS2(=O)=O (centres undefined) | inactive | inactive | inactive | inactive | inactive | inactive | 3.97 µM (active) | – | inactive | inactive | inactive | inactive | inactive | inactive | inactive | inactive | inactive | – | inactive | inactive
8 | CSc1ccc2c(c1)N(CCC1CCCCN1C)c1ccccc1S2 (centres undefined) | inactive | inactive | inactive | inactive | inactive | inactive | 45.6 µM (active) and inactive | 40.6 µM (active) and inactive | inactive | – | – | – | – | – | – | – | inactive | inactive | inactive | –
9 | CC(O)CNCC(C)O (centres undefined) | inactive | inactive | inactive | inactive | inactive | inactive | inactive | inactive | inactive | inactive | inactive | inactive | inactive | inactive | inactive | – | inactive | – | inactive | inactive
10 | Nc1ccc([N+](=O)[O-])c(C(F)(F)F)c1 | inactive | inactive | inactive | inactive | inactive | inactive | inactive | inactive | inactive | inactive | inactive | inactive | inactive | inactive | – | inactive | inactive | – | – | inactive
11 | COc1cc(/C=C/C(=O)O[C@H]2CC[C@]34C[C@]35CC[C@]3(C)[C@@H]([C@H](C)CCC=C(C)C)CC[C@@]3(C)[C@@H]5CC[C@H]4C2(C)C)ccc1O | inactive | inactive | inactive | inactive | inactive | inactive | inactive | inactive | inactive | inactive | inactive | inactive | inactive | inactive | – | inactive | inactive | – | inactive | inactive
12 | O=C(O)/C=C/c1cnc[nH]1 | inactive | inactive | inactive | inactive | inactive | inactive | inactive | inactive | inactive | inactive | inactive | – | inactive | inactive | inactive | inactive | inactive | – | inactive | inactive
13 | CCOc1c(N2CCOCC2)cnn(C)c1=O | inactive | inactive | inactive | inactive | inactive | inactive | inactive | inactive | inactive | inactive | inactive | inactive | inactive | inactive | inactive | – | inactive | inactive | inactive | –
